The supplement of paper PMC3334620
Whole data set: some 33,000 sequences, median “E-score (-0.5 to 0.5)” near -0.021, cut for the highest 2% near 0.32. The sample as a whole holds a higher share of the highest values than the screen did.

biological target: T1, Zap1 (UniProt P47043); assay: PBM E-score (8-mer binding enrichment) (E-score (-0.5 to 0.5)); higher = stronger / more preferred TF binding; conditions: protein concentration: 200 nM; construct: GST-full length
T1 sequence: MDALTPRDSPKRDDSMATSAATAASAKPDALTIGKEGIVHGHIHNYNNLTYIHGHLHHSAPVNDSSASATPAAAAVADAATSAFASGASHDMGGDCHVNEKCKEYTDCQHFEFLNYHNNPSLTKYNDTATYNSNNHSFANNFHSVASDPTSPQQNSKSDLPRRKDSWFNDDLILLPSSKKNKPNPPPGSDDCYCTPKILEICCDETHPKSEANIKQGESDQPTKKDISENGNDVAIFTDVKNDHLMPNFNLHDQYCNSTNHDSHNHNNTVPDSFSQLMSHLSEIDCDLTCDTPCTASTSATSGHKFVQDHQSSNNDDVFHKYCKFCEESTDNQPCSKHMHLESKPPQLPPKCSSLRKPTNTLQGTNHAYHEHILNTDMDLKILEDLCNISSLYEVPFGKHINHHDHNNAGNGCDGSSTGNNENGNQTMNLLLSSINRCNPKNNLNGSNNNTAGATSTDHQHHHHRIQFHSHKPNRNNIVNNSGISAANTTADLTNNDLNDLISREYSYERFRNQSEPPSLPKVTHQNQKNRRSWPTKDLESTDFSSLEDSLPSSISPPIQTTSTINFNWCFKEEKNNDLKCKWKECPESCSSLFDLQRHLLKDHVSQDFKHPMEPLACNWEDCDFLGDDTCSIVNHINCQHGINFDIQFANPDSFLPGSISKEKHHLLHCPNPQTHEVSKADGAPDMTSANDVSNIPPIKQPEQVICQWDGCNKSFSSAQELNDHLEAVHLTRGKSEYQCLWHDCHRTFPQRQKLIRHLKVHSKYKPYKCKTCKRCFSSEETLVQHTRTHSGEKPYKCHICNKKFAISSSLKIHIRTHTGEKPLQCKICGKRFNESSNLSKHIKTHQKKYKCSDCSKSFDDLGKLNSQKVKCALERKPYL
Experimental: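 Universal 'all 10-mer' protein binding microarrays (Agilent AMADID 015681) probed with GST-tagged S. cerevisiae TFs (full-length or DBD) made by in vitro transcription/translation (PURExpress), about 100-200 nM. Bound TF was detected with fluorescent anti-GST. Each ungapped 8-mer (which stands for itself and its reverse complement) is scored by the PBM enrichment score (E-score), a modified Wilcoxon-Mann-Whitney statistic from -0.5 to +0.5, computed with the Universal PBM Analysis Suite. Scale: above 0.35 generally sequence-specific binding.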

Sequence	PBM E-score
CCGATCGG	0.13
GCGCACAC	-0.234
ATGGGGTG	0.143
GAAACCAC	0.116
CTCCACGC	-0.241
CTGGTAAG	0.055
TGGTTAAA	0.379
ACCATCGT	-0.0674
AGTAACAA	0.161
ACCTCTAT	0.293
CTACCCGC	0.244
CTAGGGTC	0.309
ATGGGTAG	0.238
ATTTTTTC	0.0779
CATAGCTA	-0.113
GAAGGGGA	-0.0649
AATAAGAA	0.208
GAGAACTC	-0.146
GAGTGTCA	0.035
CACCTATA	0.0311
AAGCATAA	0.0593
CCACAGCC	-0.17
ATTAACAG	-0.102
AACCGGGA	0.133
CACTACCC	0.367

Sequence	PBM E-score
GATGGTGA	-0.0368
CCTTAAGC	0.0365
ACCCTACG	0.361
AACAGATG	-0.00675
ACCCTCGG	0.329
ACAACCAT	0.322
TGACAAAA	0.152
TGTTAAAA	0.0204
ACAACCCA	0.286
CATGCGAC	0.014
CCTGGGGA	-0.183
GCAGGCTA	-0.25
CTAGGGTA	0.411
ATCGTGCG	0.158
CGGTAATA	0.219
CGGGGTTA	0.474
CGTCGAGC	-0.244
AGGTAGTA	0.337
AAGGTTAC	0.475
AACCATTG	0.271
CGTAACTA	0.0577
AACGACCT	0.211
ACAAAAAA	0.317
TAACCTAA	0.399
ACTGGCTA	-0.0583

Sequence	PBM E-score
CGTAACCA	0.441
AACCCTTC	0.424
CGCCTACG	-0.23
GCCCTTTA	-0.0495
AACCACAG	0.233
AAACCCTT	0.272
AAGTACCT	0.213
TCACAGAA	-0.00307
AGTCCTCG	-0.272
AACCACAA	0.34
CGTCCATA	0.125
ACCCTTAG	0.432
ACCTTAAG	0.269
ACAGCAAC	-0.00827
GGTGGTCA	0.341
ATGACCTC	0.442
TAGACTGA	-0.182
CGGGTCAA	0.163
ACCCACCC	0.373
AAGGGTTG	0.441
AATTCTAC	0.104
GACCTATA	0.295
AAACAGTG	0.0759
CGTAGACC	-0.109
CAAGGTCC	0.151

Sequence	PBM E-score
CCGGGTTA	0.388
CAAGTGTC	-0.0245
ATAGGTGA	0.0727
AGCAAAAG	-0.146
CGGGTACC	0.432
ACAGGTTC	-0.12
CCTTCACA	0.0885
CGCCGCGC	-0.0986
ATTTGTCC	-0.0674
GCAATAGC	-0.122
AGTACTCA	-0.0985
ACTCCTTG	0.0145
GAGCGTAC	-0.162
GACCTGAA	0.132
GGATACCC	0.393
CCCCGGTA	0.153
AGGTTATA	0.469
AGCCCTTG	-0.0802
AACCTCCA	0.0742
GCACCCTA	0.297
ACGGTAAG	0.016
AAGGTCAA	0.279
CCCCTTGC	-0.0145
AGGGTTTC	0.232
AATAACGA	-0.036

Sequence	PBM E-score
CAACTGGC	-0.0185
AACCCCTT	0.38
ATATCTGG	-0.138
CTAGCTCC	-0.246
TACACAGA	0.0113
CCCCGCGC	-0.138
ACGTACCT	-0.126
CGAGTAAG	0.119
CACTGTAA	0.0817
ATCTTATG	-0.00019
GAGGGTGC	0.138
AACCTGAA	0.144
ACGGTCAG	0.0381
TGCCTTAA	-0.0666
AGGCCACT	-0.13
CCCCTAGA	0.147
CCCCTGTA	0.02
ATTGACTC	0.049
CGTCTAGC	-0.21
CACCTCGA	0.215
GGTACCAA	0.337
GGTATCAC	0.0481
ACCCCTGC	0.167
ACTTGCAC	-0.141
GGCAACCA	0.116

Sequence	PBM E-score
AGGGGTAT	0.258
TTTGAAAA	0.273
AACAACCT	0.273
GGGAAACC	0.324
TGAACCCA	0.242
ACGGGTTG	0.158
GAGGGTAA	0.264
TAACCGTA	0.31
CGGAATCA	-0.0619
TAGTACCA	0.163
TAAACCTA	0.137
GAAGGTGC	0.0253
GACCCTGC	0.283
CCAGAAGA	-0.0769
AGATAACC	0.435
ACGACCCG	0.0256
GCGGTACA	0.13
AACGGTTC	0.107
CCACTTTC	-0.101
CCGCAACA	0.162
TGGTACCA	0.357
CGATACCC	0.275
ACCTAGGA	0.159
AGGTACCA	0.347
GGGTTATA	0.474

Sequence	PBM E-score
AACTACCC	0.391
CATAGAGC	-0.238
ACGGGTTC	0.0245
CGCCCTAA	-0.126
AATCACAC	0.0533
ATTAGAAA	0.0663
CCCCTACG	-0.117
CACAACCG	0.289
AGGGTAAT	0.38
ACCTGACT	0.143
AGGTTACG	0.459
GATGGTTA	0.392
AAAGGGTT	0.396
GTGGGTTA	0.404
ACAGGGGG	-0.225
ATAGGTAC	0.36
AGGGTGAC	0.415
CGGGTGTA	0.0123
GCGGTCAC	0.313
CGCTATAG	-0.238
TAAGGTCA	0.341
CAGAGATC	-0.134
ATTAACGG	0.0866
GCCACAAA	0.221
